DT40 TDP1 CPT: qHTS for Inhibitors of human tyrosyl-DNA phosphodiesterase 1 (TDP1): qHTS in cells in presence of CPT. chicken DT40 Tdp1-/-;hTDP1 cells + 20 nM CPT, ATP luminescence, 48 h. Potency, µM (titrated, usually from 46.2 µM), hits mostly inhibitors. hit rate 12% among 420,000. AID 686979, 2013; also: nearly all actives have a fitted effect of over 55% in size
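Chicken DT40 Tdp1-/- cells complemented with human TDP1, 400 cells/well, exposed to compounds plus 20 nM camptothecin for at least 48 h at 37 C; viability read as ATP content by CellTiter-Glo luminescence.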
IL-1B inflam inh: qHTS for Inhibitors of Inflammasome Signaling: IL-1-beta AlphaLISA Primary Screen. THP-1 LPS/ATP IL-1B secretion, AlphaLISA, 16 h; stronger effect = lower value. activity change, % at 57.5 µM. hit rate 4.7% among 360,000. AID 743279, 2014; in the data active = activity change below about -50%; inconclusive = mostly about -30% to -49%
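THP-1 cells pretreated 1 hr with compounds (up to 57.5 uM final), then stimulated with LPS (250 ng/mL final) plus ATP (1.25 mM final); secreted IL-1B measured by AlphaLISA after 16 hr, decreased signal indicating inhibition.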
DT40 TDP1 no CPT: qHTS for Inhibitors of human tyrosyl-DNA phosphodiesterase 1 (TDP1): qHTS in cells in absence of CPT; DT40 Tdp1-/- hTDP1 cells, no CPT, ATP luminescence, 48 h; Potency, µM (highest dose often 46.2 µM), actives largely listed as inhibitors; hit rate 15% among 420,000; AID 686978, 2013; also: nearly all actives have a fitted effect of over 55% in size
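Chicken DT40 Tdp1-/- cells stably complemented with human TDP1 were seeded at 400 cells/well with DMSO in place of 20 nM camptothecin. After compound pinning, cells grew at least 48 hr at 37 °C; viability read by CellTiter-Glo luminescence.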
HT1080NT lethal: qHTS for induction of synthetic lethality in tumor cells producing 2HG: qHTS for the HT-1080-NT fibrosarcoma cell line; Potency, µM (top dose mostly 46.1 µM), actives largely listed as cytotoxic; hit rate 1.6% among 360,000; HT-1080-NT fibrosarcoma viability, CellTiter-Glo ATP luminescence, 48 h;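 also: NT is the 2HG producing partner of a matched IDH1 knockdown line; nearly all actives have a fitted effect of over 55% in size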
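Toxicity toward the 2HG-producing NT line was scored as %Activity, normalised to DMSO and no-cell wells, from CellTiter-Glo luminescence after 48 hours' treatment.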
HT1080 IDH1KD tx: qHTS for induction of synthetic lethality in tumor cells producing 2HG: qHTS for the HT-1080-IDH1KD cell line. AID 686971, 2013. HT-1080 IDH1 knockdown viability, ATP luminescence, 48 h. hit rate 2% among 360,000. Potency, µM (highest dose often 46.1 µM), hits mostly cytotoxic
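% activity derives from luminescence (CellTiter-Glo), normalised to DMSO and no-cell wells. HT-1080-IDH1KD cells, 750/well, had 48 h compound exposure at 37 °C.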
A number is an active result; – = inactive; ? = inconclusive; · = no result shown. In the library only some 19% were active in any assay of this set; here they are far more common. Unless noted, calls follow the shape of the dose curve; as a rule, active = well fitted curve in the direction sought with a large enough effect; inconclusive = small, poorly fitted or top-dose-only effect, or another doubt; inactive = no such curve, though single readings can be large; an effect the other way counts as inactive or inconclusive.

SMILES	DT40 TDP1 CPT	IL-1B inflam inh	DT40 TDP1 no CPT	HT1080NT lethal	HT1080 IDH1KD tx
COc1ccc(/C=N\NC(=O)c2cccc(Br)c2)c(OC)c1	–	–	–	–	–
O=[N+]([O-])c1ccc(Sc2ncccn2)c([N+](=O)[O-])c1	0.82µM	·	0.92µM	29µM	13µM
CC1=C(C(=O)Nc2ccccc2C(F)(F)F)C(c2sccc2C)NC(=S)N1 (configuration not stated)	6.5µM	–	16µM	–	–
O=C1CSC(=S)N1N=Cc1ccc2c(c1)OCO2	?	–	?	–	–
CCOC(=O)c1c(C)[nH]c(C)c1C(=O)COC(=O)Cc1ccc(OC)c(OC)c1	–	–	–	–	–
O=C(c1cc(COc2ccc(F)cc2Cl)on1)N1CCc2sccc2C1	?	?	–	–	–
COc1ccccc1OCc1nc(C#N)c(N2CCCC2)o1	–	–	–	–	–
C=C(C)Cc1c(C)c(C#N)c2[nH]c3ccccc3n2c1=O	–	–	?	–	16µM
O=C(NCc1cccc(F)c1)c1cccc(OC2CCN(C(=O)C3CC3)CC2)c1	?	–	18µM	–	–
O=C(NCCN1CCOCC1)c1cnn2c(-c3ccccc3)cc(-c3ccccc3)nc12	?	-55	23µM	?	?
Cn1c(N)c(S(=O)(=O)NCc2ccccc2Cl)c(=O)n(C)c1=O	–	–	–	–	–
Cc1ccc([C@@H]2C[C@H]3[C@@H](CN2S(=O)(=O)c2ccc(Cl)cc2)C(=O)C[C@@H](c2ccc(C)cc2)N3S(=O)(=O)c2ccc(Cl)cc2)cc1	–	–	–	–	–
O=C1CC[C@@H]2C[C@@]3(C[C@@H]4CCN1[C@H]24)Nc1cc([N+](=O)[O-])ccc1NC3=NCc1ccccc1	?	–	?	–	–
CC[C@H](C)[C@H]1CNC(=S)N1CC1CCN(CCC(C)C)CC1	–	–	–	–	–
CCN(C(=O)CN1C(=O)CN(C)C1=O)c1cccc2ccccc12	12µM	?	?	–	–
COc1ccc(-c2ccc(CN3C(CC(C)C)C(=O)N(Cc4cn(CCC5OCCO5)nn4)CCS3(=O)=O)cc2)cc1OC (configuration not stated)	20.6µM	–	16.4µM	–	–
CC(SCC(=O)Nc1ccccc1Br)c1nc2ccccc2c(=O)[nH]1 (configuration not stated)	?	–	–	–	–
COc1ccc(OC)c(CNC(=O)Cn2nc(C)c3nn(-c4ccc(Cl)cc4)c(C)c3c2=O)c1	23µM	·	18µM	·	·
Cc1ccc(-n2nnnc2SCn2nnc3ccccc3c2=O)c(C)c1	9.2µM	–	8.2µM	–	–
COc1ccc(NS(=O)(=O)c2cccc(C(=O)NN=Cc3ccc(OC)c(O)c3)c2)cc1	–	–	–	–	–
O=S1(=O)CCN(C2CC2)CC1	–	–	–	–	–
C=CCNC(=O)/C(C#N)=C/c1cc(Br)ccc1OC	?	–	?	21µM	?
Cc1ccccc1-c1cc2nc(Oc3cccc4ccccc34)n(C)c(=O)c2s1	–	–	–	–	–
CCN(CC(=O)NCc1ccc(Cl)cc1)C(=O)CSCC(=O)Nc1cccc(C)c1	–	–	–	–	–
Cc1cccc(OCC(O)Cn2c(=N)n(CCN3CCCCC3)c3ccccc32)c1 (configuration not stated)	12µM	-51	13µM	10µM	11µM
CC(=O)Nc1ccc(S(=O)(=O)N(C)Cc2cnn(C)c2)cc1	–	–	16µM	–	–
